The results in this text go back to PubChem BioAssay (NCATS).

Results filed as inconclusive are left out. The source made the active and inactive calls. Unless noted, calls follow the shape of the dose curve; as a rule, active = well fitted curve in either direction with a large enough effect (not every such curve was filed as active); inconclusive = small, poorly fitted or top-dose-only effect, or another doubt; inactive = flat fitted curve, though single readings scatter. Bounds are passed on as bounds.

Assay [1] in a line: AP1 Signaling Pathway (AID 357).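 Also: ME-180 reporter cells stimulated with EGF at its EC50 level; % is scaled to controls: 0 for no effect and ±100 for the full control effect.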 To be noted: ME-180 AP-1-bla reporter, EGF-induced, beta-lactamase ratio, 5 h; at 7.69 µM (top of the series) unless noted. The procedure, abridged:
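AP-1-bla ME-180 cells, Opti-MEM + 0.5% dialyzed FBS, plated overnight 37 °C. Cpd titration + EC50 EGF, 5 h 37 °C. CCF4 2.5 h RT; ex 405, em 460/530 ratio → %activity, AC50.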

Assay [2] has as its target Cytochrome P450 1A2 (Homo sapiens) (UniProt P05177). Briefly: p450-cyp1a2 (AID 410; calls by dose curve; also: potency is read from the fitted curve at half-maximal effect). In short, it runs like this: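 20nM CYP1A2 with 100uM Luciferin-ME (at Km) in 100mM KPO4; compound preincubated 10 min, NADPH regeneration added, 60 min at room temperature. Luciferin quantified by luminescence after detection reagent; normalized to 57 uM furafylline.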
Assay [3] can be described thus: NFAT Signaling Pathway (AID 444).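 Also: carbachol stimulus at about its EC50 of 1 µM final; % is scaled to controls: 0 for no effect and ±100 for the full control effect.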 As to conditions: Jurkat NFAT-bla M1, carbachol, beta-lactamase ratio, 5 h; at 7.69 µM (top of the series) unless noted. In short, it runs like this:
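Jurkat cells carrying an NFAT-driven β-lactamase reporter and co-transfected muscarinic M1 receptor were treated with compound plus carbachol (1 uM final, an EC50 level) for 5 h at 37 °C. CCF4 loading followed for 1 h at RT; 460/530 nm ratio gave %activity.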

Assay [4] in a line: Stat Signaling Pathway (AID 446).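 Also: ME-180 cervical cancer cells given 40 pM IL-6 alongside compound; SIE-controlled beta-lactamase reporter measured as 460/530 nm FRET emission ratio; % is scaled to controls: 0 for no effect and ±100 for the full control effect.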 To be noted: ME-180 (cervical carcinoma) SIE beta-lactamase reporter, IL-6 stimulated, 5 h; at 7.69 µM (top of the series) unless noted. In short, it runs like this:
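ME-180 cells carrying a SIE-driven beta-lactamase reporter are stimulated with 40 pM IL-6 for 5 h at 37C in the presence of compound. The 460/530 nm FRET substrate ratio is read after 2.5 h at RT. Data are normalised to 300 pM IL-6 and to 125 nM JAK inhibitor controls.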

The target of assay [5] is Glucocorticoid receptor (Homo sapiens) (UniProt P04150). Briefly: GR-EFC Redistribution (AID 451; calls by dose curve; also: potency is read from the fitted curve at half-maximal effect). To be noted: CHO-K1 GR-EFC translocation, beta-gal luminescence, 2 h. In short, it runs like this:
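CHO-K1 cells stably expressing nuclear-localized β-gal enzyme acceptor and GR fused C-terminally to the enzyme donor fragment; ligand-driven nuclear translocation restores β-gal by complementation. Compounds titrated up to 46 uM final, 2 h at 37 °C; luminescence read.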

The target in assay [6] is Mitogen-activated protein kinase 10 (Mus musculus) (UniProt Q61831). Put plainly: JNK3 AlphaScreen Assay (AID 530).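 Also: kinase came from lysate of stimulated human HepG2 cells; signal reports phosphorylation of biotinylated GST-cJun 1-79 at Ser73 with 10 µM ATP; % is scaled to controls: 0 for no effect and ±100 for the full control effect.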 The procedure, abridged: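 Inhibitors reduce antibody binding to phosphorylated biotin-cJun, lowering AlphaScreen luminescence. Lysates from HepG2 cells pre-activated by IL-1beta plus TNF-alpha supplied JNK3; compounds were titrated.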
In general terms: In Alpha technology, singlet oxygen from a donor bead excites a nearby acceptor bead.

For assay [7], the target named is 3',5'-cyclic-AMP phosphodiesterase 4B (Homo sapiens) (UniProt Q07343). Briefly: qHTS Assay for Inhibitors of PDE-IV (AID 607; active = well fitted activation curve with a large enough effect in the main read-out, with a control signal flat, not every such curve was filed as active; also: % of control where 0% means no effect). In short, it runs like this: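 HEK293 ACTOne cells with CNG channel (1000/well), endogenous PDE4; membrane potential dye, compounds up to 22.9 uM final. Fluorescence Ex 535/Em 590; RO 20-1724 (100 uM final) as reference.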
3',5'-cyclic-AMP phosphodiesterase 4B (Homo sapiens), sequence (Q07343 whole entry, looked up): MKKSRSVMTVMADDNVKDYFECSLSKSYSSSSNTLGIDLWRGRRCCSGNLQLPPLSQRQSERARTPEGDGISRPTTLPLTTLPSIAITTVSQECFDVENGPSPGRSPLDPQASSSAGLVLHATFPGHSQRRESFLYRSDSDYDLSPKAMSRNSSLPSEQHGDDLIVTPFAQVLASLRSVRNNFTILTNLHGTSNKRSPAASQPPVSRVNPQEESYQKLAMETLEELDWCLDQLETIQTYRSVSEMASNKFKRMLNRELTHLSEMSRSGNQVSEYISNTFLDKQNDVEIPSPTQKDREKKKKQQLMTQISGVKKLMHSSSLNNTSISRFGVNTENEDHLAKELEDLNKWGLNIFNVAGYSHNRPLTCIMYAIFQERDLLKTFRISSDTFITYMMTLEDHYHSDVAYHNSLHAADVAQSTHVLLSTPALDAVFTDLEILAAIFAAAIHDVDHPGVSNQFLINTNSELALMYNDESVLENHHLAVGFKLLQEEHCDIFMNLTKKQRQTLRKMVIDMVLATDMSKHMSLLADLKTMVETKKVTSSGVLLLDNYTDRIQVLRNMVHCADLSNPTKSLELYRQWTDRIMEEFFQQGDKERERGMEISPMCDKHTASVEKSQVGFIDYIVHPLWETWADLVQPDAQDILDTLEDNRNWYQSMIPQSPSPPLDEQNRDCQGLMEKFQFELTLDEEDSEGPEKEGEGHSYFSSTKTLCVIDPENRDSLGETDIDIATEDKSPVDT
A general note: In qHTS, concentration-response curves come from the screen itself.

The target of assay [8] is Cytochrome P450 3A4 (Homo sapiens) (UniProt P08684). Put plainly: qHTS Assay for Activators of Cytochrome P450 3A4 (AID 885; active = well fitted curve in the direction sought with a large enough effect; an effect the other way counts as inactive or inconclusive; also: nearly all actives have a fitted effect of over 65% in size). In short, it runs like this: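 Human CYP3A4 (20 nM) with Luciferin-PPXE at 25 uM (its KM) in 200 mM KPO4; 10 min compound preincubation, then NADPH regeneration and 60 min reaction at RT. Luciferin read by luminescence; normalized to 57 uM ketoconazole full inhibition.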
Cytochrome P450 3A4 (Homo sapiens), sequence (P08684 whole entry, looked up): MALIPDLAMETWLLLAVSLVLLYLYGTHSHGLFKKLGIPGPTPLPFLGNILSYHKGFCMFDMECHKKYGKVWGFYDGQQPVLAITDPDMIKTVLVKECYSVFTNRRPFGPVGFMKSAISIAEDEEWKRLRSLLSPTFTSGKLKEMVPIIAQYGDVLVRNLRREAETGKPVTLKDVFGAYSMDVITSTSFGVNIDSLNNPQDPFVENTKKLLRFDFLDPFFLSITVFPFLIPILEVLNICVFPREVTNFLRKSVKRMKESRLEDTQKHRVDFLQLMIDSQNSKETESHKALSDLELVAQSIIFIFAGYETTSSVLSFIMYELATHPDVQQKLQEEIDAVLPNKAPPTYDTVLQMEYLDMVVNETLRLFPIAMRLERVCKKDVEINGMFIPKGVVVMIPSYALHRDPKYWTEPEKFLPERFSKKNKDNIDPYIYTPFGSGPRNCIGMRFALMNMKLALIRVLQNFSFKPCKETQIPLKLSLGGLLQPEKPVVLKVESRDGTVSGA

Assay [9] is described as follows: qHTS Assay for Lipid Storage Modulators (AID 1519; calls by dose curve). As to conditions: Drosophila S3 cells, BODIPY lipid droplet/cell ratio, laser cytometry, cells loaded with oleic acid; for activity change, negative = inhibition: at 57.5 µM (top of the series). The procedure, abridged:
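Cells seeded at 5,000 per well were treated with compounds over a concentration series and loaded with oleic acid (400 uM, as added). Lipid droplet fluorescence (488 nm excitation, 500-530 nm channel) was read by laser-scanning cytometry and normalized to 20 uM Triacsin C.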

Assay [10] can be described thus: Primary qHTS for small molecule stabilizers of the endoplasmic reticulum resident proteome: Secreted ER Calcium Modulated Protein (SERCaMP) assay (AID 1508630; active = well fitted curve in the direction sought with a large enough effect; an effect the other way counts as inactive or inconclusive; also: % is scaled to controls: 0 for no effect and ±100 for the full control effect). The procedure, abridged: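 GLuc-SERCaMP-expressing SH-SY5Y cells, pretreated 16 h with compound, are challenged with thapsigargin to empty ER calcium stores; after 4 h, coelenterazine is added directly to the medium and luminescence is imaged.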

Assay [11] concerns the target Glucocorticoid receptor (Homo sapiens) (UniProt P04150). Put plainly: GR-GFP Redistribution (AID 450;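 active = compounds whose dose series gives a full or clear partial fitted curve of increased nuclear translocation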; also: potency is read from the fitted curve at half-maximal effect). To be noted: U2OS GR-GFP nuclear translocation, laser cytometry, 2 h.
The target of assay [12] is Ubiquitin carboxyl-terminal hydrolase 1 (Homo sapiens) (UniProt O94782). Put plainly: Inhibitors of USP1/UAF1: Pilot qHTS (AID 504865; active = well fitted curve in the direction sought with a large enough effect; an effect the other way counts as inactive or inconclusive;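 also: rhodamine fluorescence freed from ubiquitin-rhodamine substrate followed over time; top concentration of the series differs between compounds; % is scaled to controls: 0 for no effect and ±100 for the full control effect; nearly all actives have a fitted effect of over 35% in size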). In short, it runs like this:
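In 50mM HEPES pH 7.8 containing 0.5mM EDTA, 1mM TCEP, 0.1 mg/ml BSA and 0.01% Tween-20, 1nM USP1/UAF1 is exposed to compound for 15 min, then Ub-Rho (150nM final) is added and fluorescence is read over time.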

Setting [13] is: measured here: cell count channel max response.
Setting [14] is: measured here: lipid channel max response.

Glucocorticoid receptor (Homo sapiens), sequence (P04150 whole entry, looked up, the tested form may be a part): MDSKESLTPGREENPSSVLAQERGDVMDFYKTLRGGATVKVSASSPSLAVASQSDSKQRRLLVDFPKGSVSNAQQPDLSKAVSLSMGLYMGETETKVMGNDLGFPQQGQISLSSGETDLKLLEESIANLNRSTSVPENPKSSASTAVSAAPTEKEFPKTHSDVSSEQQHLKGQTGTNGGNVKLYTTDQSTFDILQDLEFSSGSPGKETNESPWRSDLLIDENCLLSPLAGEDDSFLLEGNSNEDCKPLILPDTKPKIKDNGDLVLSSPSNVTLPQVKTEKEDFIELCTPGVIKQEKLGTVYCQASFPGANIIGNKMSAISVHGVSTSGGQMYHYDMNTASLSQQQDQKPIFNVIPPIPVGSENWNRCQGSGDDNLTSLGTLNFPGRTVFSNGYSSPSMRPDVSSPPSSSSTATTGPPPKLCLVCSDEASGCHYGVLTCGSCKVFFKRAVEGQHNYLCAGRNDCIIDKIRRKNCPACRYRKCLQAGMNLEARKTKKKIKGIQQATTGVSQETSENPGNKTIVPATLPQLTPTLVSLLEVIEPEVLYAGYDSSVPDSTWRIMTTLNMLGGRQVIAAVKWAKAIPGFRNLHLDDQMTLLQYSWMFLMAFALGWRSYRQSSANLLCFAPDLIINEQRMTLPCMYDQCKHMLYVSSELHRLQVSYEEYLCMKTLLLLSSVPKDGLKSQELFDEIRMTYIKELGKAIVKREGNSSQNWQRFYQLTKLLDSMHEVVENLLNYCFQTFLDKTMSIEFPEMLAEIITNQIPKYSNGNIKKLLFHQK
Cytochrome P450 1A2 (Homo sapiens), sequence (P05177 whole entry, looked up): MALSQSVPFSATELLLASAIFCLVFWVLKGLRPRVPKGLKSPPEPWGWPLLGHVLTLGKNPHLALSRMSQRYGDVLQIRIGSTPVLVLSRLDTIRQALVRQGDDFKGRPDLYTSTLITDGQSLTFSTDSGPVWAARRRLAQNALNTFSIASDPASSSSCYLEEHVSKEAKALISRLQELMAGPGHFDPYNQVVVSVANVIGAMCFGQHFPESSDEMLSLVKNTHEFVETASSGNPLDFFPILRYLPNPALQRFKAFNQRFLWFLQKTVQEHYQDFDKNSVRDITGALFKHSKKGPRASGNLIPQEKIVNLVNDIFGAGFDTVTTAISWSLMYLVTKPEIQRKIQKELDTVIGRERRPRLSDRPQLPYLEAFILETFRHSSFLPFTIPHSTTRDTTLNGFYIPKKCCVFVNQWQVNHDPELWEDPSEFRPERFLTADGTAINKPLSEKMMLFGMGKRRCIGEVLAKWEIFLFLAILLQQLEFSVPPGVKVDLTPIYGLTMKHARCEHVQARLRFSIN
Ubiquitin carboxyl-terminal hydrolase 1 (Homo sapiens), sequence (O94782 whole entry, looked up): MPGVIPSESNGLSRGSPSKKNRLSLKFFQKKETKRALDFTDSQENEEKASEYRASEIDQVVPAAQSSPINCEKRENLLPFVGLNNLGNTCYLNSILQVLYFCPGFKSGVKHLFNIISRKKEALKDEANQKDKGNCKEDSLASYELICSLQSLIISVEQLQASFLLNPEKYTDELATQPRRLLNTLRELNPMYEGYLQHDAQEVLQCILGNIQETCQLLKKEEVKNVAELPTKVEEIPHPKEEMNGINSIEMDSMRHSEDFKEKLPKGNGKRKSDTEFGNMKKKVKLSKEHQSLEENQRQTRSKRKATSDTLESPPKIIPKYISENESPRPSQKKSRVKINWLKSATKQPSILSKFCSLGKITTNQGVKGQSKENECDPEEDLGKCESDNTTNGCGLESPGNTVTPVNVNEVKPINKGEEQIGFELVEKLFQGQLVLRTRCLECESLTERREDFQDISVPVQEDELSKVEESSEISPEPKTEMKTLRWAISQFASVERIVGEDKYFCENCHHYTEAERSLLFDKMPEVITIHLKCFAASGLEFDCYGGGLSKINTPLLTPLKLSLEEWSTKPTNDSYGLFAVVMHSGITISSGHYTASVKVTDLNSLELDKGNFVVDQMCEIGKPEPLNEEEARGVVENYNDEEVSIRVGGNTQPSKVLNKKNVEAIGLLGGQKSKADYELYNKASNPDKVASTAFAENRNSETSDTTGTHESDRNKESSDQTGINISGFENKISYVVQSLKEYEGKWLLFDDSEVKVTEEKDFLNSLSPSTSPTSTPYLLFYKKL

`N#Cc1cccc(NC(=O)N2CC[C@@]3(CCCN(C(=O)c4ccco4)C3)C2)c1`: the activity change, negative = inhibition was -2.67% (inactive) in assay [1], 3.83% (inactive) in [3] and 6.04% (inactive) in [9]. Also, the Potency result in assay [2], in assay [6], in assay [7] and in assay [8] was “inactive” in each case. For the same compound, the activity, negative = inhibition in assay [4] is -1.84% (inactive). The Potency in assay [5] is > 46 µM (inactive). In addition, the max response came out at 4.12% in assay [9] (setting [13]) and 14% in assay [9] (setting [14]). Further, the result in [10] was inactive.
For the compound `COc1ccc(C(=O)N2CCC[C@@]3(CCN(C(=O)NC(C)C)C3)C2)cc1`, the activity change, negative = inhibition in [1] was -14% (inactive); in assay [3] it was 8.55% (inactive); in [9] it was 3.48% (inactive). In addition, the values for the Potency in [2] and in assay [5] were 12.6 µM (active) and > 46 µM (inactive), respectively. In assay [4], the activity, negative = inhibition is -9.21% (inactive). For the same compound, the Potency result in assay [6], in assay [7] and in [8] was “inactive” in each case. For the same compound, the max response was 8.84% in assay [9] (setting [13]) and 15.8% in assay [9] (setting [14]). The outcome in [10] was inactive.
In the case of `O=C(c1ccco1)N1CCC[C@@]2(CCN(c3ccccn3)C2)C1`, the results for the activity change, negative = inhibition in assay [1], in [3] and in [9] were 4.46% (inactive), -3.78% (inactive) and 4.34% (inactive), respectively. Also, the activity, negative = inhibition in [4] is -0.822% (inactive). Moreover, the Potency in [5] was > 46 µM (inactive). The Potency result in assay [6] and in assay [7] was “inactive” throughout. Also, the max response in assay [9] (setting [13]) stood at 22.6%; in assay [9] (setting [14]), 30%. The result in [10] was inactive.
Regarding `CN(C)Cc1ccccc1-c1nccc(NCc2cccs2)n1`, the activity change, negative = inhibition in assay [1] was 3.22% (inactive); in assay [3], -11.6% (inactive); in assay [9], 10.9% (inactive). The results for the Potency in assay [2], in assay [11] and in [5] were 0.794 µM (active), > 46 µM (inactive) and > 46 µM (inactive), respectively. The activity, negative = inhibition in assay [4] was 0.159% (inactive). Besides, the Potency result in assay [6] and in assay [12] was “inactive” throughout. Further, the max response in assay [9] (setting [13]) came out at 4.85%; in assay [9] (setting [14]), 9.23%. Further, the outcome in [10] was inactive.
Take `CC(=O)NCCNc1ncncc1-c1ccccc1C(F)(F)F`: the activity change, negative = inhibition in assay [1] was 1.26% (inactive); in [9], -1.77% (inactive). In addition, the Potency entry in [2], in [6], in assay [7], in [8] and in assay [12] was “inactive” throughout. Also, the activity, negative = inhibition in assay [4] was 6.6% (inactive). Further, the Potency in [11] and in assay [5] was > 46 µM (inactive) in each case. Moreover, the max response in assay [9] (setting [13]) was -7.27%; in [9] (setting [14]), -8.94%. In addition, the result in assay [10] was inactive.
Turning to `N#Cc1ccc(CN2CCC3(CC2)CCN(C(=O)c2cccc(F)c2)CC3)cc1`, the figures for the activity change, negative = inhibition in [1] and in assay [9] were 3.84% (inactive) and 1.66% (inactive), respectively. The activity, negative = inhibition in assay [4] was 8.5% (inactive). For the same compound, the Potency in [5] is > 46 µM (inactive). For the same compound, the Potency result in [6] and in [7] was “inactive” in each case. Moreover, the max response came to 7.59% in [9] (setting [13]) and 9.63% in assay [9] (setting [14]). Also, the outcome in assay [10] was inactive.
On to `CS(=O)(=O)N1CCC2(CCN(c3ccncc3)CC2)CC1`, for which the figures for the activity change, negative = inhibition in [1] and in assay [9] were -13.1% (inactive) and 3.83% (inactive), respectively. Besides, the values for the Potency in assay [2] and in assay [5] were 12.6 µM (active) and > 46 µM (inactive), respectively. Moreover, in assay [4], the activity, negative = inhibition is 0.543% (inactive). In addition, the Potency entry in [6] and in [7] was “inactive” in each case. The max response in assay [9] (setting [13]) was determined as 7.45%; in assay [9] (setting [14]), 13.6%. Also, the result in assay [10] was inactive.
Turning to `CNc1nc(-c2ccccc2C(F)(F)F)nc2ccccc12`, the values for the activity change, negative = inhibition in assay [1], in assay [3] and in assay [9] were -1.48% (inactive), 5.59% (inactive) and 5.47% (inactive), respectively. Moreover, the Potency in assay [2] was 0.251 µM (active); in assay [11] it was > 46 µM (inactive); in assay [5], > 46 µM (inactive). In assay [4], the activity, negative = inhibition is 3.95% (inactive). The Potency entry in [6] and in assay [7] was “inactive” each time. The results for the max response in assay [9] (setting [13]) and in assay [9] (setting [14]) were 10% and 19.8%, respectively. The outcome in assay [10] was inactive.
